Test results from the supplement of paper PMC7156485.
± gives the standard deviation of the averaged measurements.

Columns and labels:
Conditions in all cases: concentration: 10 µM; 24 h
HCC1569 [1] = assay: cell number relative to DMSO (% of DMSO); higher = more cells (less growth inhibition / toxicity)
Method in brief: (§1)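 HCC1569 and TDF cells were seeded at 800 per well in 384-well plates in RPMI with 10% FBS and treated with compounds at 10 µM for 24 h at 37 °C, in triplicate. After fixation in 3.7% formaldehyde, cells were stained with a rabbit anti-H1.0 antibody, an AlexaFluor 647 secondary and DAPI, and six fields per well were imaged at ×10. H1.0 nuclear intensity or cell number is given as percent of the plate control, using the median of replicates, with HCC1569 values smoothed for positional effects.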

TDF [2] = assay: as above
Method in brief: as §1

TDF [3] = assay: H1.0 immunofluorescence intensity relative to DMSO (% of DMSO); higher = stronger H1.0 induction, active = 120 or more
Method in brief: as §1

HCC1569 [4] = assay: H1.0 immunofluorescence intensity relative to DMSO (% of DMSO); higher = stronger H1.0 induction, active = 140 or more
Method in brief: as §1
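Wherever H1.0 immunofluorescence intensity relative to DMSO is given: TDF is a line of transformed human dermal fibroblasts of mesenchymal origin.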
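Wherever cell number relative to DMSO is given: TDF denotes transformed human dermal fibroblasts of mesenchymal origin.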

Row | SMILES | cell number (HCC1569 [1]) | cell number (TDF [2]) | H1.0 immunofluorescence intensity (TDF [3]) | H1.0 immunofluorescence intensity (HCC1569 [4])
1 | Cl.O=C(O)C1=CCCN(CCON=C(c2ccccc2)c2ccccc2)C1 [NO-711 hydrochloride] | 100 | 93.9 | 94.2 (inactive) | 97.9 (inactive)
2 | Cc1ccc([N+](=O)[O-])cc1S(=O)(=O)N(C)N=Cc1cnc2ccc(Br)cn12 | 52 | 11.6 | 111 (inactive) | 104 (inactive)
3 | c1ccc(C2CN3CCSC3=N2)cc1 (centres undefined) [Levamisole] | 98.3 | 94.6 | 102 (inactive) | 92.1 (inactive)
4 | Cl.O=C(CCCN1CCC(O)(c2cccc(C(F)(F)F)c2)CC1)c1ccc(F)cc1 [Trifluperidol hydrochloride] | 101 | 111 | 98.4 (inactive) | 105 (inactive)
5 | CCCOC(=O)c1cc(O)c(O)c(O)c1 [N-Propyl gallate] | 89 | 91 | 100 (inactive) | 107 (inactive)
6 | CN(C)CCC=C1c2ccccc2CCc2ccccc21.Cl [Amitriptyline.HCl] | 105 | 89.4 | 99.6 (inactive) | 123 (inactive)
7 | CC(=O)OC1(C(C)=O)CCC2C3C=C(C)C4=CC(=O)CCC4(C)C3CCC21C (centres undefined) [Megestrol Acetate] | 106 | 96.9 | 98.9 (inactive) | 104 (inactive)
8 | O=C1NC(=O)c2cc(Nc3ccc(F)cc3)c(Nc3ccc(F)cc3)cc21 [PKCbII/EGFR Inhibitor] | 95.1 | 111 | 89.7 (inactive) | 121 (inactive)
9 | Cc1ccc(N(CC2=NCCN2)c2cccc(O)c2)cc1 [Phentolamine] | 107 | 100 | 99.7 (inactive) | 96.6 (inactive)
10 | O=C1Nc2ccc(Cl)cc2C1=Cc1cc(Cl)c(O)c(Cl)c1 [PKR Inhibitor, Negative Control] | 101 | 98.8 | 95.1 (inactive) | 128 (inactive)
11 | CN1CCN(c2c(F)cc3c(=O)c(C(=O)O)cn4c3c2SCC4)CC1 [Rufloxacin] | 107 | 94.7 | 100 (inactive) | 95.2 (inactive)
12 | O=C(Nc1ccccc1C(=O)Nc1ccc(CCO)cc1)c1ccc([N+](=O)[O-])cc1 [N-(4-(2-hydroxyethyl)phenyl)-2-(4-nitrobenzamido)benzamide] | 82.4 | 90.9 | 101 (inactive) | 144 (active)
13 | Oc1ccc(C=Cc2cc(O)cc(O)c2)cc1 [Resveratrol] | 79.2 ± 6.3 | 79.5 ± 4 | 99.5 (inactive) | 113 (inactive)
14 | CCCCCCCCC=CCCCCCCCCCC(=O)O [11(Z)-Eicosenoic acid] | 105 | 105 | 98.9 (inactive) | 101 (inactive)
15 | CCCCCC=CCC=CCC1OC1CC=CCCCC(=O)O (centres undefined) [8,9-Epoxyeicosatrienoic acid] | 103 | 101 | 97.7 (inactive) | 104 (inactive)
16 | CN(C)CCCN1c2ccccc2CCc2ccccc21.Cl [Imipramine hydrochloride] | 108 | 98.4 | 97.2 (inactive) | 105 (inactive)
17 | COC(=O)CCc1ccc(OCC(O)CNC(C)C)cc1 (centres undefined) [Esmolol] | 100 | 95.1 | 101 (inactive) | 91.9 (inactive)
18 | OC1c2ccccc2N=C2CCCN21 (centres undefined) [Peganole] | 95 | 93.7 | 95.3 (inactive) | 91.1 (inactive)
19 | Cc1nc2n(c(=O)c1CCN1CCC(c3noc4cc(F)ccc34)CC1)CCCC2 [Risperidone] | 100 ± 3 | 99.6 ± 4 | 93.1 (inactive) | 107 (inactive)
20 | CC(C)c1cccc(O)c(=O)c1 [Hinokitiol] | 83.8 | 83 | 89.5 (inactive) | 94.8 (inactive)
21 | Nc1nc(Nc2ccccc2)nc2c1ncn2C1OC(CO)C(O)C1O (centres undefined) [2-Phenylaminoadenosine] | 101 | 100 | 90 (inactive) | 102 (inactive)
22 | N[C@@H](CCCC(=O)O)C(=O)O [L-2-aminoadipic acid] | 105 | 109 | 99.8 (inactive) | 93.6 (inactive)
23 | O=C1NC(C(=O)O)CS1 (centres undefined) [Procysteine] | 101 | 110 | 97.1 (inactive) | 98.1 (inactive)
24 | COc1ccc2c(c1)c(CC(=O)O)c(C)n2C(=O)c1ccccc1 [1-benzoyl-5-methoxy-2-methylindole-3-acetic acid] | 101 | 104 | 96.8 (inactive) | 93.1 (inactive)
25 | O=C(NCc1ccc2c(c1)OCO2)c1c(Cl)cccc1Cl [N-(1,3-benzodioxol-5-ylmethyl)-2,6-dichlorobenzamide] | 97.3 | 103 | 97 (inactive) | 105 (inactive)
26 | CCCCCCCCCCCCCC=CC(O)C(CO)NC(=O)CCCCCCCCCCCCCCC (centres undefined) [C16 Ceramide] | 96.6 | 95.3 | 102 (inactive) | 97.5 (inactive)
